FBW7 activator: FBW7 E3 ligase activators, primary screen, biochemical, AlphaScreen, human | normalized activity (activation), % at 26.1 µM | AID 1259310, 2017 | AlphaScreen FBW7–phospho-cyclin E peptide binding, activator screen | 650,000 tested, 0.13% active; in the data active = normalized activity above about 1.9%;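 note: purified mutant Fbw7 with reduced substrate affinity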
TEAD-YAP block: TEAD-YAP interaction inhibition, primary screen, TEAD-YAP interaction inhibitor project, luminescence, HEK-TIYL cells; AID 1259422, 2018; 640,000 tested, 1.4% active; inhibition, % at 9.12 µM; TEAD-Gal4/YAP UAS-luciferase luminescence; in the data active = inhibition above about 32%;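 note: 0% = median of test compound wells and 100% = reference inhibitor wells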
MITF primary: MITF inhibitors, primary screen, biochemical, AlphaScreen, human. AlphaScreen MITF homodimerization, bead proximity signal. 650,000 tested, 0.91% active. Microphthalmia-associated transcription factor (Homo sapiens), O75030. inhibition, % at 2.6 µM; in the data active = inhibition above about 50%;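 note: 0% = vehicle wells with protein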
Target sequence (O75030 whole entry, looked up): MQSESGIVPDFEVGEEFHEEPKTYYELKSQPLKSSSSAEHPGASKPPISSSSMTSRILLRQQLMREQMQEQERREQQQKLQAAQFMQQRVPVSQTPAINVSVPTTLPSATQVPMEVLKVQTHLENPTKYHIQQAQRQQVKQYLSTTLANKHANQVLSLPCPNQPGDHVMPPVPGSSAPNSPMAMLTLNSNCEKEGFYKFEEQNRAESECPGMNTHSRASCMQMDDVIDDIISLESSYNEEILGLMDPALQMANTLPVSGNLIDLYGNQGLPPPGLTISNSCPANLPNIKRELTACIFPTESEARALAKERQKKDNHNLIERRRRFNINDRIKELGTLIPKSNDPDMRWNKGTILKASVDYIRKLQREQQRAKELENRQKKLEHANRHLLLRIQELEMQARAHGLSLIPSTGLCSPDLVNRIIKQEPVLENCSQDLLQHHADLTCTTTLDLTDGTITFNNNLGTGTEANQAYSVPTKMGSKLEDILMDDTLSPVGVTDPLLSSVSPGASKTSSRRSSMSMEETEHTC
GPR151 activ: activators of human GPR151, primary screen, cell-based, PathHunter beta-arrestin, luminescence; activation, % at 11.2 µM; 650,000 tested, 1% active; PathHunter beta-arrestin GPR151 cells; G-protein coupled receptor 151 (Homo sapiens), Q8TDV0; AID 1508602, 2020; in the data active = activation above about 4.9%;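 note: 0% = median of compound wells and 100% = cells with positive control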
MITF confirm: MITF inhibitors, retest of hits, confirmation, biochemical, AlphaScreen, triplicate; shares compounds with MITF primary; AlphaScreen MITF homodimerization, biotin/His-MITF beads; inhibition, % at 2.6 µM; 4,700 tested, 16% active;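 active = inhibition above a cutoff derived from the DMSO control wells, cut at about 28% in these data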;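 note: 0% = MITF dimer wells with DMSO only; inhibitors lower the bead chemiluminescence by keeping MITF from dimerizing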
AlphaScreen DR: AlphaScreen optical interference compounds, dose response, counter-screen, biochemical, HTS; shares compounds with MITF primary; AlphaScreen optical interference counterscreen, cell-free; IC50, µM; 480 tested, 6% active; AID 1259373, 2018; call rule not given here
AlphaScreen intf2: AlphaScreen optical interference compounds, counter-screen for MITF inhibitor project, biochemical, triplicate. shares compounds with MITF primary. AID 1259376, 2018. 4,700 tested, 7.6% active. LysRS AlphaScreen counterscreen, signal interference. inhibition, % at 2.6 µM;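 active = inhibition above a cutoff derived from the DMSO control wells, cut at about 30% in these data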
Starred values were filed as active, the others as inactive; · = not tested or not shown. Shown are actives, neighbours in structure and some others; about 3.4% of the full set was active somewhere.

SMILES | FBW7 activator | TEAD-YAP block | MITF primary | GPR151 activ | MITF confirm | AlphaScreen intf2 | others
COC(=O)c1ccccc1NC(=O)CSc1nnc(NC(=O)C2CCC2)s1 | 0 | -5 | -10 | -2 | · | ·
O=C(c1ccc(-c2ccccc2)cc1)N1CCN(Cc2cccc(F)c2)CC1 | 0 | -9 | 64* | -1 | -4 | 3
CCOC(=O)c1[nH]c(C)c(CNC2CCCCC2)c1C | 0 | 3 | 13 | 1 | · | ·
FC(F)(F)c1cccc(CNc2nc(Nc3cnccn3)nc3c2ncn3-c2ccccc2)c1 | 0 | 6 | -5 | -1 | · | ·
COc1ccc(C=Nc2cc(Cl)c(N)c(Cl)c2)cc1 | 1 | -2 | 11 | -1 | · | ·
CC1CCN(Cc2cc([N+](=O)[O-])c(O)c3ncccc23)CC1 | -1 | -5 | 42 | -1 | · | ·
Cn1nnnc1SCC(=O)Nc1ccccc1N1CCOCC1 | 0 | 3 | 63* | 0 | 4 | 11
OC(CNCCN1CCOCC1)COc1ccccc1 (configuration not stated) | 0 | -6 | 75* | 1 | 4 | 2
COc1ccc(N(C(=O)/C=C/c2ccccc2)C2=CC3CCC(C2)N3C)cc1 (configuration not stated) | 0 | -33 | 56* | -3 | 9 | 11
CCN1CCN(CC(=O)N/N=C/c2ccc(N(C)C)cc2)CC1 | 0 | 2 | 52* | 1 | 26 | 6
COc1ccccc1/C=N/NC(=O)c1[nH]c(C)c(C(=O)N/N=C/c2ccccc2OC)c1C | 0 | 1 | -2 | 0 | · | ·
Cc1cc(OCCN2CCOCC2)ccc1C(C)C | 0 | -39 | 59* | -2 | 2 | 3
Cc1cc(C)n(C(=O)/C=C/c2ccc(Br)cc2)n1 | 0 | -6 | 55* | 0 | 7 | 16
CC(C)N(Cc1nc(-c2ccccc2)no1)C(=O)c1ccccc1F | 1 | 11 | 13 | -1 | · | ·
COCCCN1C(=O)c2ccc(C(=O)OCc3cccc(Br)c3)cc2C1=O | 0 | -3 | 9 | -1 | · | ·
O=S(=O)(NCC1CCCO1)c1ccc(Br)cc1 (configuration not stated) | 0 | 1 | 14 | -1 | · | ·
CCOc1cc(C#N)ccc1OCC(=O)NC1CCCCC1 | 0 | 5 | 10 | -1 | · | ·
CCN(CCN(C)C)Cc1ccc(F)cc1 | 0 | -4 | 60* | 0 | 28* | -3 | AlphaScreen DR=>6.5
CCOc1ccc(OCC(=O)Nc2cccc(C(=O)O)c2)cc1 | 0 | 4 | 1 | 5 | · | ·
O=C(c1cccnc1)N1CCN(Cc2ccco2)CC1 | 0 | 2 | 53* | 1 | -16 | 5
O=c1oc(-c2ccoc2)nn1Cc1ccc2ccccc2n1 | 0 | -6 | -1 | 1 | · | ·
COc1ccc(OC)c(/C=N/N=C2\NC(=O)C(C)S2)c1 (configuration not stated) | 0 | -7 | 8 | 0 | · | ·
Cc1cc(Cl)cc(C)c1OCCOCCNC(C)(C)C | 0 | 3 | 67* | 0 | -11 | -9
CC(C)(C)c1ccc(/C=C/C(=O)N2CCC(C(N)=O)CC2)cc1 | 0 | -13 | 65* | 1 | -6 | -10
COc1cc(C(=O)N2CCN(Cc3ccncc3)CC2)cc(OC)c1OC | 0 | 0 | 76* | -1 | -9 | -2
SMILES | FBW7 activator | TEAD-YAP block | MITF primary | GPR151 activ | MITF confirm | AlphaScreen intf2 | others
O=C(Nc1ccc(-c2nc3ccccc3o2)cc1)c1ccc(NC(=O)c2cc(Cl)ccc2Cl)cc1 | 0 | 1 | 9 | -1 | · | ·
N#CCCn1cc(/C=C/C(=O)O)c(-c2ccc(Cl)cc2)n1 | 0 | 1 | 3 | 0 | · | ·
CCOC(=O)N1CCN(S(=O)(=O)c2ccc(F)c(C(=O)Nc3ccc(C(F)(F)F)cc3)c2)CC1 | 0 | 11 | 5 | 0 | · | ·
NC(=O)c1cccc2c1NC(c1cccc([N+](=O)[O-])c1)C1CC=CC21 (configuration not stated) | 0 | -5 | 14 | 0 | · | ·
CC(C)C(=O)NNC(=O)c1ccc(C(F)(F)F)cc1 | 0 | 9 | 14 | -1 | · | ·
CCN1CCN(CC(=O)N/N=C/c2ccccc2)CC1 | 1 | -1 | 70* | -2 | 1 | 16
CN(CCc1ccccn1)Cc1ccccc1Br | 0 | 3 | 81* | 0 | 1 | 11
CC1(C)Cc2cccc(OCc3ccc(C(=O)NCc4ccncc4)cc3)c2O1 | 0 | 15 | 59* | 2 | -11 | 2
CC1CCCC(N2CCN(C(=O)c3cccs3)CC2)C1 (configuration not stated) | 1 | 3 | 53* | 0 | -6 | -2
CCN1CCN(CCOc2c(OC)cccc2OC)CC1 | 0 | 1 | 82* | 1 | 7 | 16
Cc1cccc(C(=O)Nc2c3c(nn2-c2ccc(F)cc2)CSC3)c1 | 0 | -3 | 53* | 2 | 35* | -3 | AlphaScreen DR=>5.5
COc1ccc(F)c(CN2CCC(C3(CCc4ccccc4)NC(=O)NC3=O)CC2)c1 (configuration not stated) | 0 | 4 | 81* | 1 | 2 | -2
CCCCc1ccc(NC(=O)C(C)N2C(=O)c3ccccc3C2=O)cc1 (configuration not stated) | 0 | -5 | 13 | 0 | · | ·
CC1CCCC(C)N1C(=O)COC(=O)c1ccc([N+](=O)[O-])cc1 (configuration not stated) | 0 | 2 | 0 | 3 | · | ·
c1ccc2c(Nc3nc(NCc4nc5ccccc5[nH]4)c4ncn(-c5ccsc5)c4n3)nccc2c1 | 1 | 27 | 62* | 2 | -7 | 11
Cc1ccc(C2=NS(=O)(=O)N(C)C(C(=O)NCC(C)C)=C2)cc1 | 0 | 0 | 4 | 2 | · | ·
O=C(Cn1c(=O)sc2ccccc21)N1CCCc2ccccc21 | 0 | 5 | 2 | 0 | · | ·
CCNc1nc(NCCOc2ccccc2)c2ncn(C3CCCCC3)c2n1 | 0 | -14 | 54* | 3 | 3 | 7
CCN1C/C(=C\c2cccn2C)C(=O)/C(=C/c2cccn2C)C1 | 0 | 1 | 11 | 1 | · | ·
CC(=O)Oc1ccc2c(=O)oc(-c3cccc(N4C(=O)c5ccc([N+](=O)[O-])cc5C4=O)c3)nc2c1 | 0 | 5 | -3 | -2 | · | ·
O=[N+]([O-])c1ccc(N2CCN(Cc3cc(Br)cs3)CC2)cc1 | 0 | 6 | 56* | 1 | 4 | 6
Clc1ccc(-c2c[n+]3c(n2-c2ccccc2)CCC3)cc1 | 0 | 12 | 2 | 0 | · | ·
O=C1CC(c2ccccc2)=NO1 | 0 | -6 | 56* | -1 | 13 | 12
O=C(CCC(=O)OCC(F)(F)C(F)F)Nc1ccccc1 | 0 | 2 | 7 | 0 | · | ·

Screening data deposited in PubChem BioAssay by The Scripps Research Institute Molecular Screening Center.
